Screening data as filed in PubChem BioAssay.
SENP6 inh – SENP6 protease inhibitors, primary screen, biochemical, luminescence, uHTS; Sentrin-specific protease 6 (Homo sapiens), Q9GZR1; Recombinant SENP6 catalytic domain, aminoluciferin luminescence; inhibition, % at 10 µM; 1.8% of 330,000 active;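 active = inhibition above about 50% at the single tested dose, limit read from the data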
SENP8 block-1 – SENP8 protease inhibitors, primary screen, biochemical, luminescence; Sentrin-specific protease 8 (Homo sapiens), Q96LD8; purified SENP8, Z-RLRGG-aminoluciferin cleavage; inhibition, % at 10 µM; 1.2% of 330,000 active; in the data active = inhibition above about 50%
Target sequence (Q96LD8 whole entry, looked up): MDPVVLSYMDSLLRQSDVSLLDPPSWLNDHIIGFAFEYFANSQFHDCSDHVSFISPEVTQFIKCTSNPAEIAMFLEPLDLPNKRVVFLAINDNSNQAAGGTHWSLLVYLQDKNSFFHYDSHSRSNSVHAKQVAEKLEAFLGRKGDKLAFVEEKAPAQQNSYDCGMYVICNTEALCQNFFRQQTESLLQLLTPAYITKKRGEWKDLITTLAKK
AHR activator – AHR activators, primary screen, cell-based, luminescence, luciferase reporter, human; Aryl hydrocarbon receptor (Homo sapiens), P35869; AHR-responsive luciferase reporter cells; activation, % at 5 µM; 2.5% of 320,000 active; in the data active = activation above about 47%
SENP7 inh – SENP7 protease inhibitors, primary screen, biochemical, luminescence, uHTS; 1.5% of 330,000 active; Sentrin-specific protease 7 (Homo sapiens), Q9BQF6; AID 434973, 2010; inhibition, % at 5 µM; recombinant SENP7, Z-RLRGG-aminoluciferin luminescence, 40 min;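 active = inhibition above about 50% at the single test dose, limit read from the data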
Target sequence (Q9BQF6 706-1050 limits assumed): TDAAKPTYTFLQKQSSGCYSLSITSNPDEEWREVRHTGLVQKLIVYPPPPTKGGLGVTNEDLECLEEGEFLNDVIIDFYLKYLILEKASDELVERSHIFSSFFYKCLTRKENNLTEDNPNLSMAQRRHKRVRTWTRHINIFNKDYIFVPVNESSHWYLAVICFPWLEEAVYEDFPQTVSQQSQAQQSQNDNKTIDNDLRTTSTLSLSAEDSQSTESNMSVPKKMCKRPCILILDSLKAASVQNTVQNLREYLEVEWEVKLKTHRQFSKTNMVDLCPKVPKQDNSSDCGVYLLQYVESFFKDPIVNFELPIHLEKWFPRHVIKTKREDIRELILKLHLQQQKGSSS
EBI2 block – EBI2 receptor antagonists, beta-arrestin recruitment, primary screen, cell-based, luminescence, 7a,25-OHC stimulation, uHTS; AID 651636, 2012; 0.81% of 360,000 active; G-protein coupled receptor 183 (Homo sapiens), P32249; inhibition, % at 5 µM; 7a,25-OHC stimulated; in the data active = inhibition above about 38%;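 also: enzyme fragment complementation signal reports receptor beta-arrestin coupling in cells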
SENP8 block-2 – human SENP8 protease inhibitors, primary screen, biochemical, fluorescence, Nedd8 protein substrate, uHTS. Sentrin-specific protease 8 (Homo sapiens), Q96LD8. recombinant SENP8. inhibition, % at 20 µM. 0.64% of 360,000 active. AID 602440, 2012; in the data active = inhibition mostly above about 40%, no sharp cut-off; inactive = mostly below about 27%
Numbers stand for hits; . = inactive; / = no result shown. The list is not random: actives were taken first. Their share in the collection is about 5%.

SMILES	SENP6 inh	SENP8 block-1	AHR activator	SENP7 inh	EBI2 block	SENP8 block-2
CCOc1cc(/C=C2\SC(=O)N=C2N)ccc1O	.	.	48.0	.	.	.
O=C(Nc1cccc(-n2cnnn2)c1)c1ccccc1Br	.	.	.	.	.	.
COc1ccc(CC2=C(O)c3ccccc3C(=O)C2=O)cc1	.	.	.	.	.	68
C=CCNC(=O)c1ccccc1NC(=O)c1ccccc1SC	.	.	77	.	.	.
CCc1nc2ccc(C(=O)Nc3ccc(OC)c(OC)c3)cn2c1N(C)Cc1nccs1	/	/	/	/	.	.
COc1cc(Cl)cc(/C=C/c2ccc3cccc(O)c3n2)c1OC	.	.	.	.	.	.
Cc1cc(/C=N/n2c(COc3ccccc3)nc3ccccc3c2=O)c(O)c([N+](=O)[O-])c1	.	.	.	.	45	.
Nc1cccn2c(-c3ccc(Cl)cc3)cnc12	.	.	70	.	.	.
CN1CCN(c2ncnc3sc(-c4ccccc4)cc23)CC1	.	.	54.6	.	.	.
CCN(CC)CCNc1cc(C)c(C#N)c2nc3ccccc3n12	.	.	48	.	.	.
CC(C)c1ccc(NC(=S)NNC(=O)C2CC2)cc1	.	.	.	.	.	.
COc1ccc(C)cc1NC(=O)C(OC(=O)C1CC1)c1ccccc1 (stereo unspecified)	.	.	55	.	.	.
CCC(=O)NC(c1cccs1)c1cc([N+](=O)[O-])c2cccnc2c1O (stereo unspecified)	.	.	.	.	.	66
O=C(C[C@@H]1CC[C@H](NC(=O)Nc2ccc(F)cc2)[C@@H](CO)O1)NCc1cccc(F)c1	/	/	/	/	.	.
Cn1c(C(=O)NCC2CCCO2)cc2c(=O)n(C)c3ccccc3c21 (stereo unspecified)	.	.	49	.	.	.
C/C(=N/NC(=O)c1ccoc1C)c1cccc(NC(=O)C2CC2)c1	.	.	.	.	.	.
Cc1ccc(S(=O)(=O)/N=C2\C(=O)c3ccccc3C([O-])=C2n2cc[n+](CCC(C)C)c2)cc1	.	.	.	.	.	84
Cc1c(C(=O)Nc2ccc(Cl)cc2)c2ccccn2c1CCc1ccncc1	.	.	87	.	.	.
C/C(=N\Nc1cccc2cccnc12)c1ccc(N)cc1	.	.	.	.	.	.
Cc1cc(C(F)(F)F)nc(NNc2nc(C)cc(C(F)(F)F)n2)n1	/	/	/	/	.	.
CC(C)=CCC/C(C)=C/CC/C(C)=N/O	.	.	.	.	.	.
Cc1ccccc1-c1csc(C(C)(O)c2cccnc2)n1 (stereo unspecified)	/	/	/	/	.	.
COc1ccc(CN2C(=O)C(CC(C)C)Nc3ncnc(N4CCN(c5ccccn5)CC4)c32)cc1 (stereo unspecified)	.	.	.	.	.	.
Cc1nn(-c2ccc(Cl)cc2)c(NC(=O)C(C)C)c(-c2ccccc2)c1=O	.	.	.	.	.	.
COc1ccc(C(=O)/C=C2/C(=O)Nc3ccccc32)c(OC)c1	.	.	.	.	80	.
SMILES	SENP6 inh	SENP8 block-1	AHR activator	SENP7 inh	EBI2 block	SENP8 block-2
O=C(OCN1C(=O)c2ccccc2C1=O)c1cccc(S(=O)(=O)N2CCOCC2)c1	.	.	.	.	.	.
CCOc1ccccc1NC(=O)c1ccccc1-c1nc(-c2ccccc2OC)no1	.	.	64	.	.	.
COc1cccc(CNC(=O)CCC2CCCN(C(=O)C3CCOCC3)C2)c1 (stereo unspecified)	.	.	.	.	.	.
O=C1c2cccc(Cl)c2C(=O)c2c1cccc2N1CCCC1	.	.	.	.	.	73.5
Cc1ccc(/C=N/Nc2nc(Cl)c(Cl)cc2Cl)s1	.	.	54	.	.	.
CCC(c1nnnn1-c1ccc2c(c1)OCCO2)N1CCN(c2ncccc2C(F)(F)F)CC1 (stereo unspecified)	/	/	/	/	.	.
CN(C)/C=N/c1c(C#N)cnn1-c1ncnc2sc(-c3ccccc3)cc12	.	.	57.7	.	.	.
COc1ccc(OCC(O)CNC(=O)c2sccc2Cl)cc1 (stereo unspecified)	.	.	.	.	.	.
COc1cc(C2C3=C(COC3=O)Oc3cc4c(cc32)OCO4)cc(OC)c1OC (stereo unspecified)	/	/	/	/	.	44
COCc1nnc(NC(=O)c2cccs2)s1	.	.	.	.	.	.
O=C1NC[C@@H](CCCCN2CCN(CCc3ccccc3)C(=O)C2=O)N(CCC2CCCCC2)C1=O	/	/	/	/	.	.
Cc1cccc(C(=O)Nc2scc(CC(C)C)c2C(=O)O)c1	.	.	.	.	.	.
c1ccc(-c2ccc3cnccc3n2)cc1	/	/	/	/	.	.
O=C(CSc1cccc[n+]1[O-])Nc1ccccc1Oc1ccccc1	.	.	.	.	.	.
CCn1cc(Br)c(C(=O)Nc2sc3c(c2C(N)=O)CCCC3)n1	.	.	57	.	.	.
COc1ccccc1N=C1NC(=O)/C(=C/c2ccc(N(C)C)cc2)S1	.	.	65	.	.	.
CCn1ncc(C(=O)Nc2ccc([N+](=O)[O-])cc2OC)c1C	.	.	.	.	.	.
O=C(NNC(=O)c1csc(N2CCOCC2)n1)c1cccnc1	.	.	.	.	.	.
COc1ccc(NS(=O)(=O)c2cccc(C(=O)NCc3ccco3)c2)cc1	.	.	.	.	.	.
CS(=O)(=O)c1ncc(Cl)c(C(=O)Nc2ccc3ccccc3c2)n1	/	/	/	/	57	.
Cn1c(NCc2cccs2)nc2ccccc21	.	.	49	.	.	.
CC(=O)c1c(C)[nH]c(C(=O)Nc2cccnc2)c1C	.	.	57.1	.	.	.
O=C(Nc1ccc(Cl)c([N+](=O)[O-])c1)c1cnccn1	.	.	70	.	.	.
COCc1cc(C)nc2sc(C(=O)N3CCCC3)c(N)c12	.	.	76	.	.	.
Cc1nc(C(F)(F)F)ccc1C(=O)N1CCC1(C)C(=O)NCc1cccs1 (stereo unspecified)	/	/	/	/	.	.
SMILES	SENP6 inh	SENP8 block-1	AHR activator	SENP7 inh	EBI2 block	SENP8 block-2
COc1ccc(-c2sc3ccc(OC)cc3c2C#CCCO)cc1	.	.	61	.	.	.
S=C(NCc1ccc2[nH]c3c(c2c1)CCCC3)Nc1ccccc1Cl	.	.	58	.	.	.
CCCC[n+]1ccn(C2=C([O-])c3ccccc3C(=O)/C2=N\S(=O)(=O)c2ccc(Br)cc2)c1	.	.	.	.	.	74
NC(=O)c1ccc(NC(=O)CN2CCN(c3ccccc3)CC2)cc1	.	.	.	.	.	.
CNC[C@H](O)c1ccc(O)c(O)c1	.	.	.	.	.	55.2
COC(=O)c1ccc(/C=C/c2c(-c3ccsc3)oc3ccc(N4CCOCC4)cc23)cc1	.	.	.	.	.	.
Cc1nonc1C(=O)N/N=C/c1ccc([N+](=O)[O-])o1	.	.	.	.	.	.
Oc1ccc(-c2csc(Nc3cccc4ccccc34)n2)cc1O	.	.	52	.	.	.
